Consider 13 compounds from PubChem BioAssay (NCI).

Among the test systems are HCT-15 colon; HT29 colon; SNB-75 CNS; SNB-19 CNS; U251 CNS; PC-3 prostate; SK-MEL-5 melanoma; UACC-62 melanoma; LOX IMVI melanoma; SK-MEL-28 melanoma.
Holding throughout (assay): NCI-60 one-dose screen, 48 h (100 = growth as untreated, 0 = no growth, -100 = all killed)
Settings in all cases: 10 µM unless noted

Compounds without any hit were thinned out: in the full panel of roughly 83,000, 20% have a hit.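 Results are percent growth after 48 hours of single-concentration exposure. 100 means growth as in untreated cells, lower positive values show inhibition; negative values down to -100 show cell death.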 Values without a mark were called inactive. Active and inactive are the calls of the source. Rule for the calls: active = growth percent below 10; inactive = the rest.

Consider `CCOC(=O)c1sc2nc(-c3cc4ccccc4o3)cc(-c3ccc(Cl)cc3)c2c1N`, for which the growth is 101% in the experiment on HCT-15 colon; 105% with HT29 colon; 74.7% in the experiment with SNB-75 CNS; 101% in the experiment on SNB-19 CNS; 95.8% in the experiment with U251 CNS; 77% in the experiment with PC-3 prostate. Besides, the growth in the experiment with SK-MEL-5 melanoma was 110%; in the experiment with UACC-62 melanoma it was 66.8%; in the experiment with LOX IMVI melanoma, 91.6%; in the experiment with SK-MEL-28 melanoma, 108%.
For `O=C(/C=C/c1cn(-c2ccccc2)nc1-c1cccc(Nc2ccnc3cc(Cl)ccc23)c1)c1ccc2c(c1)OCO2`, the growth with HCT-15 colon is 91.9%; with HT29 colon, 114%; in the experiment with SNB-75 CNS, 101%; with SNB-19 CNS, 104%; with U251 CNS it was 89.1%; with PC-3 prostate, 96.6%. In addition, the growth was 85.3% with SK-MEL-5 melanoma, 104% in the experiment on UACC-62 melanoma, 94.1% in the experiment on LOX IMVI melanoma and 82.7% with SK-MEL-28 melanoma.
Take `COc1ccc(C(=O)c2cc(C)c(OC)c(C)c2)cc1OC(=O)CCl`: the growth is 13.1% in the experiment on HCT-15 colon; 13.3% in the experiment on HT29 colon; 69.8% in the experiment with SNB-75 CNS; 30.8% in the experiment on SNB-19 CNS; 6.71% (active) in the experiment on U251 CNS; 25.9% in the experiment on PC-3 prostate. In addition, the growth was -18.4% (active) with SK-MEL-5 melanoma, 41.8% with UACC-62 melanoma, 18.9% with LOX IMVI melanoma and 57.5% in the experiment on SK-MEL-28 melanoma.
As to `CCN(CC)C(Cl)=Nc1ccc(Cl)cc1`, the growth in the experiment with HCT-15 colon is 98.1%; with HT29 colon, 97.3%; with SNB-75 CNS, 88.5%; in the experiment on SNB-19 CNS it was 95.5%; in the experiment with U251 CNS, 94%; in the experiment with PC-3 prostate, 103%. For the same compound, the growth with SK-MEL-5 melanoma is 102%; with UACC-62 melanoma it was 102%; in the experiment with LOX IMVI melanoma, 102%; with SK-MEL-28 melanoma, 106%.
For `COc1ccc(C(=O)C(C#N)c2cc(OC)c(OC)c(OC)c2)cc1` (stereo not given), the growth in the experiment on HCT-15 colon was 102%; in the experiment with HT29 colon, 99.2%; in the experiment on SNB-75 CNS, 90.7%; in the experiment with SNB-19 CNS it was 108%; with U251 CNS, 98.2%; with PC-3 prostate, 99%. The growth was 102% in the experiment with SK-MEL-5 melanoma, 105% with UACC-62 melanoma, 97.8% in the experiment on LOX IMVI melanoma and 104% in the experiment on SK-MEL-28 melanoma.
`C=CCn1c(SCC(=O)Nc2ccc(C(=O)/C=C/c3ccc(Cl)cc3)cc2)nnc1-c1ccc(Cl)cc1`: the growth in the experiment with HCT-15 colon is 77.2%; with HT29 colon, 92.8%; in the experiment on SNB-75 CNS it was 73.8%; in the experiment on SNB-19 CNS, 91.1%; in the experiment with U251 CNS, 79.7%; with PC-3 prostate, 69.9%. Besides, the growth in the experiment on SK-MEL-5 melanoma is 90.6%; with UACC-62 melanoma, 71.2%; in the experiment on LOX IMVI melanoma it was 89.9%; with SK-MEL-28 melanoma, 104%.
As for `CCOC(=O)C(=CNc1ccccc1Cl)C(=O)OCC`, the growth in the experiment with HCT-15 colon is 88.2%; in the experiment on HT29 colon, 89.1%; in the experiment on SNB-75 CNS, 108%; with SNB-19 CNS, 97.1%; in the experiment with U251 CNS, 94.5%; with PC-3 prostate, 95.8%. Moreover, the growth is 77.1% in the experiment with SK-MEL-5 melanoma, 72.4% in the experiment on UACC-62 melanoma, 95.8% with LOX IMVI melanoma and 116% in the experiment with SK-MEL-28 melanoma.
As to `COC1CC(N)C2OC(c3ccccc3)OCC2O1` (stereo not given), the growth with HCT-15 colon is 97.1%; in the experiment with HT29 colon, 103%; in the experiment on SNB-75 CNS, 71.4%; with SNB-19 CNS it was 103%; in the experiment on U251 CNS, 99.8%; with PC-3 prostate it was 105%. Further, the growth in the experiment on SK-MEL-5 melanoma is 105%; in the experiment with UACC-62 melanoma, 101%; in the experiment on LOX IMVI melanoma it was 98.8%; in the experiment on SK-MEL-28 melanoma, 105%.
Take `COc1ccc(NC(=O)C2c3ccccc3C(=O)N(CC(C)C)C2c2cccs2)cc1` (stereo not given): the growth in the experiment with HCT-15 colon was 98.9%; with HT29 colon, 101%; in the experiment with SNB-75 CNS it was 92.6%; in the experiment with SNB-19 CNS, 111%; in the experiment with U251 CNS it was 96%; with PC-3 prostate, 95.1%. In addition, the growth with SK-MEL-5 melanoma was 89.1%; with UACC-62 melanoma, 89.5%; in the experiment on LOX IMVI melanoma it was 86.3%; in the experiment on SK-MEL-28 melanoma it was 105%.
`CCCCc1n(Cc2ccc3ccccc3n2)cc[n+]1Cc1ccc2ccccc2n1`: the growth is 87.8% in the experiment with HCT-15 colon; 5.9% (active) in the experiment with HT29 colon; 17.5% with SNB-75 CNS; 10.4% in the experiment on SNB-19 CNS; 11.6% with U251 CNS; 16.2% with PC-3 prostate. The growth was -76.3% (active) with SK-MEL-5 melanoma, -6.58% (active) with UACC-62 melanoma, -22.2% (active) in the experiment with LOX IMVI melanoma and 16.1% in the experiment with SK-MEL-28 melanoma.
On to `Cc1cc(N=Nc2ccc(-c3ccc(N=Nc4ccc(O)c(C(=O)O)c4)cc3)cc2)c(N)c(N=Nc2ccc(C(=O)O)cc2)c1N`, for which the growth in the experiment with HCT-15 colon is 74.8%; in the experiment on HT29 colon, 76.6%; with SNB-75 CNS, 82.5%; in the experiment on SNB-19 CNS, 95.5%; in the experiment with U251 CNS, 88.4%; with PC-3 prostate, 78.1%. In addition, the growth with SK-MEL-5 melanoma was 87%; in the experiment with UACC-62 melanoma it was 71.2%; in the experiment on LOX IMVI melanoma, 93.9%; in the experiment with SK-MEL-28 melanoma, 80.6%.
As to `Cc1cc(C)cc(CCCCCCCCCCCCCCCCCC(=O)O)c1`, the growth was 102% in the experiment with HCT-15 colon; 110% with HT29 colon; 97.2% in the experiment on SNB-75 CNS; 115% with SNB-19 CNS; 110% in the experiment with U251 CNS; 106% with PC-3 prostate. Moreover, the growth with SK-MEL-5 melanoma was 102%; in the experiment on UACC-62 melanoma, 106%; in the experiment on LOX IMVI melanoma, 104%; in the experiment with SK-MEL-28 melanoma it was 119%.
Consider `Cc1cc(C#Cc2ccccc2)ccc1-n1c(/C=C/c2ccc(F)cc2)nc2ccccc2c1=O`, for which the growth with HCT-15 colon was 69.8%; with HT29 colon, 59.3%; in the experiment on SNB-75 CNS it was 86.5%; in the experiment on SNB-19 CNS, 88.5%; with U251 CNS, 82%; in the experiment on PC-3 prostate, 18.2%. Also, the growth with SK-MEL-5 melanoma was 36.8%; in the experiment on UACC-62 melanoma it was 55.1%; with LOX IMVI melanoma it was 71.2%; in the experiment on SK-MEL-28 melanoma it was 94.4%.
